SW480 rerep: A quantitative high throughput screen for small molecules that induce DNA re-replication in SW480 colon adenocarcinoma cells. SW480 DNA re-replication, Hoechst DNA content imaging, 48 h. Potency, µM (series often up to 46.1 µM), usual class: activators. 1.8% of 340,000 active; also: nearly all actives have a fitted effect of over 55% in size
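SW480 cells exposed to compounds for 48 hr at 37 C, 5% CO2, then Hoechst-stained 40 min. Nuclear DNA content imaged by fluorescence scanning (405 nm excitation, 500-530 nm emission); re-replication scored as increased high-intensity nuclei.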
Chronic BCR inh: qHTS Assay to Find Inhibitors of Chronic Active B-Cell Receptor Signaling; ABC-DLBCL IkBa-CBG/CBR reporter, luminescence ratio, 4 h; Potency, µM (titrated, usually from 46.1 µM), hits mostly inhibitors; 0.05% of 340,000 active; active = well fitted inhibition curve with a large enough effect in the signal ratio, with a control signal flat, not every such curve was filed as active; inconclusive = small, poorly fitted or top-dose-only effect, or effect the other way, or a change in a side signal; the % refers to the signal ratio
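Compounds up to 46 uM were incubated four hours with TMD8 cells whose green CBG68 luciferase is fused to IkappaBalpha; red CBR luminescence normalised the signal, and concentration-effect curves were fitted to fusion, red and ratio data.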
MCF10A rerep: A quantitative high throughput screen for small molecules that induce DNA re-replication in MCF 10a normal breast cells; AID 624296, 2012; MCF 10A DNA re-replication, Hoechst nuclear intensity, 48 h; 2.9% of 350,000 active; Potency, µM (top dose mostly 46.1 µM), most hits filed as activators; also: nearly all actives have a fitted effect of over 50% in size
Giardia killer: Small Molecules that selectively kill Giardia lamblia: qHTS | Giardia lamblia trophozoite viability | activity change, % at 7.66 µM, hits read low | 0.15% of 340,000 active | AID 540267, 2011; in the data active = activity change below about -80%; inconclusive = between about -30% and that limit;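 also: parasites exposed to compound for two days anaerobically before the ATP read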
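Killing of trophozoites was scored by loss of ATP luminescence after a 48 hrs anaerobic exposure to compounds at 37 deg C, using 100 cells per well.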
VP16 counter: VP16 counterscreen qHTS for inhibitors of ROR gamma transcriptional activity; Drosophila S2 Gal4-VP16 UAS-luciferase, luminescence, 20 h; Potency, µM (titrated, usually from 53.6 µM), usual class: inhibitors; 3.5% of 310,000 active;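 also: Gal4-VP16 expression switched on by copper sulfate through the metallothionein promoter; nearly all actives have a fitted effect of over 50% in size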
RORg inh: qHTS for inhibitors of ROR gamma transcriptional activity | Nuclear receptor ROR-gamma (Mus musculus), P51450 | Drosophila S2 Gal4-RORgamma UAS-luciferase reporter, 20 h | Potency, µM (doses to about 53.6 µM), most hits filed as inhibitors | 5.4% of 310,000 active; also: nearly all actives have a fitted effect of over 60% in size
Target sequence (P51450 whole entry, looked up, the tested form may be a part): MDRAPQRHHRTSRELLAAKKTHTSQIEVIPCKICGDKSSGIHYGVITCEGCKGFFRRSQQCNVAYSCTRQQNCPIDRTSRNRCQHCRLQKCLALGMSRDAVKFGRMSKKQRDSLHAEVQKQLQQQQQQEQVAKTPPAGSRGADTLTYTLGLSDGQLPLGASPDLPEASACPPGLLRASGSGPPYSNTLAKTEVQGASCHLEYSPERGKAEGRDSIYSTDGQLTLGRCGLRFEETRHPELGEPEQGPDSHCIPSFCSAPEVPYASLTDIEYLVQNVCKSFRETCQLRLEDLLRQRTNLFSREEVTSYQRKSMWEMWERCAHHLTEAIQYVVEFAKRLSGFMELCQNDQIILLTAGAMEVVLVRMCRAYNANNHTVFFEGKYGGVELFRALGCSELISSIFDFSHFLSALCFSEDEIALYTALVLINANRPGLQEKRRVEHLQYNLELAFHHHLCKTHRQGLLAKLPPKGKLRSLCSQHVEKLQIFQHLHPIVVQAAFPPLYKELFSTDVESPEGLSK
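Luciferase reporter read in Schneider cells carrying Gal4-RORγ (mouse) and UAS-Photinus luciferase; cells given compound 1 h before 700 uM copper sulfate induction, then incubated 20 h at ambient temperature.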
Large screens that a line does not name were inactive. An excerpt weighted towards active compounds, which were near 8.3% of everything screened. Unless noted, calls follow the shape of the dose curve; as a rule, active = well fitted curve in the direction sought with a large enough effect; inconclusive = small, poorly fitted or top-dose-only effect, or another doubt; inactive = no such curve, though single readings can be large; an effect the other way counts as inactive or inconclusive.

O=C(c1cccn2c(=O)c3cc(Cl)ccc3nc12)N1CCN(Cc2ccc3c(c2)OCO3)CC1	SW480 rerep 18.4µM, MCF10A rerep 10.3µM
Cc1cc(C)c2sc(N(CCCN(C)C)C(=O)c3ccc(S(=O)(=O)N(C)Cc4ccccc4)cc3)nc2c1	SW480 rerep inconclusive, MCF10A rerep inconclusive (no result: VP16 counter, RORg inh)
COc1cc2c(cc1OC)-c1c(OC)c(OC)cc3ccnc(c13)C2=O	SW480 rerep inconclusive, Chronic BCR inh inconclusive, MCF10A rerep inconclusive, Giardia killer -84.3
Cc1ccc(-c2nc(N/N=C/c3ccccc3[N+](=O)[O-])c3ccccc3n2)cc1	SW480 rerep 7.3µM, MCF10A rerep 13µM, Giardia killer inconclusive
O=c1cc(-c2ccccc2)cc(-c2ccccc2)n1O	Chronic BCR inh inconclusive (no result: VP16 counter, RORg inh)
Cn1nnc(NC(=S)NC(=O)c2cccs2)n1	SW480 rerep inconclusive, VP16 counter 12.6µM, RORg inh 8.91µM
C=CCn1c(SCC(=O)Nc2ccccc2OC)nnc1-c1ccccn1	SW480 rerep 18.4µM, Chronic BCR inh inconclusive, MCF10A rerep inconclusive
CC(C)CN1CCCC2(CCN(C(=O)c3csnn3)CC2)C1	none (no result: SW480 rerep, Chronic BCR inh, MCF10A rerep, Giardia killer)
CCOC(=O)c1c(NC(=O)CNC2CCCCC2)sc(C)c1C	Chronic BCR inh inconclusive, MCF10A rerep inconclusive, RORg inh 1.41µM
Fc1ccc(CCNc2ncnc3nc[nH]c23)cc1	none (no result: SW480 rerep, Chronic BCR inh, MCF10A rerep, VP16 counter, RORg inh)
COc1ccc(N(C(=O)Cn2cnc3ccccc32)C(C(=O)NC2CCCCC2)c2ccccc2)cc1 (centres undefined)	SW480 rerep 23µM, MCF10A rerep inconclusive
O=C(O)CCC(=O)Nc1ccc(C(=O)OC2CCCCC2)cc1	VP16 counter inconclusive, RORg inh 18µM
CC(C)Cc1ccc(C2=CSC3=NCCN23)cc1	MCF10A rerep inconclusive (no result: Chronic BCR inh, VP16 counter, RORg inh)
Brc1cccc(/C=N/Nc2nc(N3CCCCC3)nc(N3CCCCC3)n2)c1	none (no result: SW480 rerep, MCF10A rerep, Giardia killer)
C=CCn1c(=O)c2ccccc2n2c(SCc3nnc(-c4ccccc4Br)o3)nnc12	MCF10A rerep 23.1µM
CCOC(=O)c1c(C)[nH]c(N=Nc2cccc(OC)c2)c1C	MCF10A rerep inconclusive, RORg inh 3.98µM
COc1cc(/C=N/N=C(/N)c2nonc2N)cc(Br)c1OCc1cccc(C)c1	Chronic BCR inh inconclusive, MCF10A rerep inconclusive
COc1ccc(CN=C2NN=C(c3ccc(Cl)cc3)CS2)cc1	Chronic BCR inh inconclusive, RORg inh inconclusive
Oc1c(CN2CCCCC2)cc(Br)c2cccnc12	SW480 rerep inconclusive, Chronic BCR inh inconclusive, MCF10A rerep 23µM, VP16 counter 1µM, RORg inh 4µM
Cn1ccnc1SCC(=O)n1c2c(c3ccccc31)CCCC2	RORg inh 14µM
S=C(Nc1ccccc1Cl)NC1CCCCCC1	SW480 rerep inconclusive, VP16 counter 10µM, RORg inh 3.55µM
COc1ccc(NC(=O)CSc2n[nH]c(-c3ccccn3)n2)cc1	SW480 rerep inconclusive, MCF10A rerep inconclusive, VP16 counter inconclusive, RORg inh 15.8µM
Cc1ccc(NC(=O)CSc2nn(-c3ccccc3)c(=S)s2)cc1S(=O)(=O)N(C)C	Chronic BCR inh inconclusive, VP16 counter 14µM, RORg inh inconclusive
O=C(O)CC1COc2ccccc2N1C(=O)c1ccccc1Cl (centres undefined)	SW480 rerep inconclusive, Giardia killer inconclusive
CC(C)(C)NC(=O)COC(=O)c1snc(C(=O)NC2CCCCC2)c1N	Chronic BCR inh inconclusive, VP16 counter 5.6µM
COC(=O)/C=C1/SC(=NC(=O)c2ccc(Cl)cc2)NC1=O	none (no result: Chronic BCR inh, VP16 counter, RORg inh)
Cc1ccc(NC(=S)c2ccccc2)cc1	Chronic BCR inh inconclusive, VP16 counter inconclusive, RORg inh 11µM
CCCOc1ccc(C(=O)NNC(=S)NC(=O)c2cccs2)cc1	SW480 rerep inconclusive, Chronic BCR inh inconclusive, VP16 counter 7.9µM, RORg inh 8.9µM
Cc1ccc2[nH]c3c(c2c1)SC(C)(C)CC3=O	SW480 rerep inconclusive, MCF10A rerep 18.4µM
Fc1ccc(COc2ccc(Cl)cc2/C=N/Nc2nc(N3CCCC3)nc(N3CCCC3)n2)cc1	RORg inh inconclusive
CC(=O)Nc1cccc(NS(=O)(=O)c2cn(C)c(=O)n(C)c2=O)c1	Chronic BCR inh inconclusive
CCCCNc1c2c3c(cccc3n(C)c1=O)C(=O)c1ccccc1-2	SW480 rerep 5.8µM, MCF10A rerep inconclusive, RORg inh inconclusive
Cc1cc(NS(=O)(=O)c2ccc(NC(=O)COc3ccc(Cl)c(C)c3)cc2)no1	none
CCOC(=O)CN1C(=O)N[C@@H](c2ccc(Br)cc2)C(C(=O)OC)=C1C	none
COc1ccc(C(C)=O)cc1COC(=O)c1ccc(S(=O)(=O)N(C)C)cc1	SW480 rerep inconclusive
COc1ccc(N(C(=O)c2ccco2)C(C(=O)NC2CCCC2)c2ccc(OC)c(OC)c2)cc1 (centres undefined)	none
COc1ccc(C(C)=O)c(Oc2cc(NN3CCCCC3)c([N+](=O)[O-])cc2[N+](=O)[O-])c1	SW480 rerep inconclusive, MCF10A rerep inconclusive
COc1ccc(OC)c(NC(=O)NC2CCCCCCC2)c1	none
Cc1cc(NCc2ccccn2)n2ncc(-c3ccc(Cl)cc3)c2n1	SW480 rerep inconclusive, VP16 counter 0.631µM, RORg inh 0.0447µM
CCN(CC)c1ccc(C(=S)N2CCN(c3ccccc3)CC2)cc1	VP16 counter inconclusive, RORg inh 13µM
Cc1cccc(N(C(=O)c2nsc(Cl)c2Cl)C(C(=O)NC2CCCC2)c2ccc(O)cc2)c1 (centres undefined)	Chronic BCR inh inconclusive
N#Cc1ccc2c(c1)C[C@]1(CCCCN3C(=O)c4ccccc4C3=O)Oc3c(c(=O)oc4ccc(F)cc34)C2O1	Chronic BCR inh inconclusive (no result: SW480 rerep, MCF10A rerep, Giardia killer)
Cc1ccc(C)c(OCCn2cc(/C=C(\C#N)C(=O)NCC3CCCO3)c3ccccc32)c1 (centres undefined)	SW480 rerep inconclusive, Chronic BCR inh inconclusive, MCF10A rerep 16.4µM, RORg inh inconclusive
COc1ccc(C(=S)Nc2ccc(C)cc2)cc1	RORg inh 13µM
O=[N+]([O-])c1ccc(N2CCN(C(=S)Nc3ccc(F)cc3)CC2)cc1	VP16 counter inconclusive, RORg inh inconclusive
COc1ccccc1N1CCN(CC(=O)Nc2cc(F)ccc2C)CC1	SW480 rerep inconclusive
Cc1ccc(-c2nnc(Cc3ccc([N+](=O)[O-])cc3)o2)cc1	Chronic BCR inh inconclusive, VP16 counter inconclusive, RORg inh 0.28µM
O=C1C(=O)N(CCN2CCOCC2)C(c2ccncc2)/C1=C(/O)c1ccc2c(c1)OCO2 (centres undefined)	none

Compound activity: PubChem, National Center for Advancing Translational Sciences (NCATS)
